The list is not random: actives were taken first. Their share in the collection is about 3.1%.
FadD28 binding: inhibitors of FadD28 bisubstrate probe binding, primary screen, biochemical, fluorescence polarization, single point; Mycobacterium tuberculosis FadD28 fatty-acid-AMP ligase; inhibition, % at 12.5 µM; 0.22% of 360,000 active; in the data active = inhibition above about 8.5%, passing the limit was not always enough
SARS 3CLpro inh: SARS-CoV 3CLpro protease inhibitors, primary screen, biochemical, quenched FRET; recombinant SARS-CoV 3CLpro, quenched FRET peptide cleavage; Replicase polyprotein 1ab (Severe acute respiratory syndrome coronavirus), P0C6X7; 0.14% of 290,000 active; inhibition, % at 6 µM; in the data active = inhibition above about 12%
GDH-TPI inh: GDH-TPI coupling enzyme inhibitors, primary screen, artefact control for M. tuberculosis FBA inhibitor project, biochemical, absorbance, full deck; GDH-TPI coupled enzyme counterscreen, NADH absorbance; inhibition, % at 4.8 µM; 1.2% of 360,000 active; in the data active = inhibition above about 30%;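 also: 0% = DMSO wells and 100% = wells lacking the enzyme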
FBA Mtb inh: Mtb FBA enzyme inhibitors, primary screen, biochemical, fluorescence, strain H37Rv; purified M. tuberculosis FBA, fluorescence read-out; inhibition, % at 1 µM; 2.3% of 360,000 active; in the data active = inhibition above about 27%;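 also: 0% = vehicle and 100% = reference inhibitor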
Target sequence (P9WQA3 whole entry, looked up): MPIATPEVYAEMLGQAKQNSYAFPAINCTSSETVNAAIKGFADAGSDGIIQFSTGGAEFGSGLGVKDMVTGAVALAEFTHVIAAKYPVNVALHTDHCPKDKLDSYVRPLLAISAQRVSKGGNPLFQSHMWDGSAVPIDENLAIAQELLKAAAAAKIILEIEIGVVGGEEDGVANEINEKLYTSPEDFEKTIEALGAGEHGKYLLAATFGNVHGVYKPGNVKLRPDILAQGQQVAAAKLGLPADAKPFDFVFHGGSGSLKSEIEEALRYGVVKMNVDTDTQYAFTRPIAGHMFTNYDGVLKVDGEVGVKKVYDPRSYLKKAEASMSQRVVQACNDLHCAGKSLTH
Mtb BioA inh: M. tuberculosis BioA enzyme inhibitors, primary screen, biochemical, plate reader, single point, HTS; purified M. tuberculosis BioA enzyme; inhibition, % at 9.99 µM; 0.096% of 360,000 active; AID 602481, 2012; in the data active = inhibition above about 40%
Active calls of the source: *; ? = inconclusive; nt = no result shown; + = active, no number; ! = not confirmed by another sample.

SMILES	FadD28 binding	SARS 3CLpro inh	GDH-TPI inh	FBA Mtb inh	Mtb BioA inh
COP(=O)(OC)c1nc(-c2ccc([N+](=O)[O-])cc2)oc1N1CCCCC1	-1.5	-4.7	7.9	-2.6	5.5
CC(C)n1cc(/C=N/Nc2ccc(C(=O)O)cc2)c2ccccc21	21.6*	8.8	17.1	6.3	-0.2
N#C/C(=C\c1coc2ccc(O)cc2c1=O)C(=O)Nc1nc2ccccc2s1	29.5*	5.5	19.8	15.5	-30.6
O=[N+]([O-])c1ccc(N=NNc2ccccc2)cc1	-2.9	2.6	10.8	77.6*	nt
O=C(N/N=C/c1cccnc1)c1cc2ccccc2o1	-4.5	2.4	31.1*	4.8	4.2
COc1ccc(Oc2c(C)oc3c(CN4CCOCC4)c(O)ccc3c2=O)cc1	-0.9	-5.3	24.4	20.3	nt
Cc1noc(C)c1S(=O)(=O)N1CCCC(C(=O)Nc2ccc(Cl)cn2)C1 (configuration not stated)	-2.1	-2.7	1.9	75.1*	0.6
Oc1[nH]c2ccccc2c1C=NCC1CCCO1 (configuration not stated)	-0.5	4.6	35.1*	-1.6	-0.1
O=C(N/N=C/c1ccc(-c2ccc([N+](=O)[O-])cc2)o1)c1cccnc1	-3.1	-2.2	33.2*	-4.5	2.8
CC(C)NC(=O)Nc1cccc2c1O[C@@H](CN(C)Cc1ccc(Cl)c(Cl)c1)[C@@H](C)CN([C@@H](C)CO)C2=O	nt	nt	nt	nt	0.9
CC(C)Sc1nsc2nc(=O)c(/C=C3\C=Nc4ccccc43)c(N)n12	19.3*	2.8	14.8	-2.3	-0.5
O=C(O)c1ccc(/C=N/NC(=S)NCCN2CCOCC2)cc1	-1.0	3.3	46.3*	-4.8	-1.5
Cc1c(C=N)c(O)n(C)c(=O)c1C#N	-3.3	-0.3	32.2*	-0.2	0.6
Cc1[nH]n(-c2ccc([N+](=O)[O-])cc2)c(=O)c1C=NCCc1c(C)[nH]c2ccccc12	-1.0	-0.6	30.7*	-1.6	0.2
CCCC#Cc1ccc([C@@H]2[C@@H](C#N)N(C(=O)C3CCC3)[C@@H]2CO)cc1	nt	nt	nt	nt	0.0
CCCCN(Cc1cc2cc(OC)ccc2[nH]c1=O)S(=O)(=O)c1ccc(C)cc1	-4.7	0.8	15.8	5.7	0.1
Cn1ncc(N=Cc2ccccc2[N+](=O)[O-])c1C(N)=O	-0.5	0.2	19.0	-0.6	nt
O=C(O)c1cc(-c2ccco2)nc2ccc(Br)cc12	29.2*!	-2.8	2.7	-3.5	-2.2
O=C1Nc2ccccc2/C1=N\N=C\c1ccc(O)c(O)c1	3.2	0.1	35.8*	-7.6	4.1
CCOC(=O)c1oc2nc(C(C)C)c3c(c2c1N)CC(C)(C)OC3	-2.6	0.8	-1.8	149.4*	-0.5
C[C@@H]1CN([C@@H](C)CO)C(=O)c2cc(C#Cc3cccnc3)cnc2O[C@@H]1CN(C)S(=O)(=O)c1ccccc1F	nt	nt	nt	nt	1.9
Cn1c(O)c(C=NC2CCCCCC2)c(=O)[nH]c1=S	-0.2	1.2	31.7*	-7.8	nt
Cc1ccc(NC(=O)C(=O)NCc2ccc(/C=C(/C#N)C(=O)NCc3cccnc3)o2)cc1	-2.4	-3.0	32.1*	-0.1	-0.3
CCCn1c(=NC(=O)c2ccncc2)c(C#N)cc2c(=O)n3cccc(C)c3nc21	-3.0	nt	0.0	7.0	nt
Cc1cc(=O)oc2c3c(cc(OCC(=O)Nc4cccnc4)c12)OC(C)(C)CC3	1.0	-3.7	6.9	12.3	0.1
SMILES	FadD28 binding	SARS 3CLpro inh	GDH-TPI inh	FBA Mtb inh	Mtb BioA inh
COc1ccc(/C(C)=N/N2C(=O)c3ccccc3NC2c2ccc(O)c(OC)c2)cc1 (configuration not stated)	2.7	3.6	34.6*	11.7	0.5
N#Cc1ccc(C(=O)Nc2nnc(-c3cccs3)o2)cc1	-1.8	2.1	32.9*	0.0	-1.7
COc1cc(/C=C2\SC(=S)N(NC(=O)c3ccccc3O)C2=O)ccc1O	11.5*	3.5	8.1	-13.2	7.7
CCc1ccc(/C=N/NC(=O)c2c[nH]c3ccccc23)s1	1.5	0.5	49.6*	2.9	3.5
O=C(Nc1ccc(Cl)c(Cl)c1)N[C@@H]1CC[C@H](CCNC(=O)c2ccc(F)cc2)O[C@@H]1CO	nt	nt	nt	nt	0.9
Cc1nn(C)c(C)c1/C=C1/SC(=S)NC1=O	0.9	3.6	34.5*	-3.1	-3.5
CCCNC(=O)[C@H]1[C@H](CO)[C@H]2Cn3c(ccc(-c4ccccc4)c3=O)[C@H]2N1C(=O)c1ccccc1F	nt	nt	nt	nt	-0.5
O=C(OC1CCCCC1)c1ccc2c(c1)C1C=CCC1C(C(=O)O)N2 (configuration not stated)	nt	1.4	nt	nt	nt
COc1cc(/C=C/c2cc(OC(C)=O)c3ccccc3n2)c(OC(C)=O)c([N+](=O)[O-])c1	0.9	-3.8	36.8*	-2.8	0.1
COc1ccc(NC(=O)N(C)C[C@@H]2OCCCC[C@H](C)Oc3ccc(NC(=O)Nc4ccccc4)cc3C(=O)N([C@H](C)CO)C[C@@H]2C)cc1	nt	nt	nt	nt	-0.5
CCOC(=O)c1sc(NC(=O)Cn2nnc3sc4c(c3c2=O)CCCC4)nc1C	-4.9	0.3	28.7	-1.3	-0.5
O=C(NCCN1C(=O)S/C(=C/c2cccnc2)C1=O)c1cccs1	-1.6	nt	31.6*	-0.4	-1.9
C#CCOCCOCCOCCNc1nc(N2CCN(C(=O)CCCCCCCCCCNC(=O)[C@H]([C@@H](C)CC)n3cc(CCCCN=C(N)N)nn3)CC2)nc(N2CCN(C(=O)CCCCCCCCCCNC(=O)[C@@H]([C@H](C)O)n3cc(C)nn3)CC2)n1	15.0*	nt	7.6	0.6	-1.8
CO[C@@H]1CN(C)C(=O)c2cc(NS(=O)(=O)c3cccc(Cl)c3)ccc2OC[C@@H](C)NC[C@H]1C	nt	nt	nt	nt	-2.2
COc1cc(S(=O)(=O)Nc2ccc(C)cc2)ccc1N=Cc1c(C)c(C#N)c(=O)n(C)c1O	-1.5	-4.7	19.6	-3.4	nt
O=C(c1nc2nc(-c3ccccc3)cc(C(F)(F)F)n2n1)N1CCCCC1	1.1	-2.5	-5.5	8.2	nt
CN(CC(=O)Nc1cccc(F)c1)C(=O)Cn1c(=O)cnc2ccccc21	54.9*	nt	5.8	0.3	nt
CN1c2ccccc2C(O)=C(C(=S)Nc2ccc(Cl)cc2)S1(=O)=O	?	0.1	47.7*	1.3	0.0
CCCNC(=O)[C@H]1[C@H](CO)[C@H]2Cn3c(ccc(-c4ccccc4)c3=O)[C@H]2N1CC	nt	nt	nt	nt	2.8
CN(C)C(=O)c1ccc(N=Nc2c(O)c3ccccc3[nH]c2=O)cc1	0.5	nt	15.3	-15.4	0.2
CC1=C(C#N)c2nc(N)c(C#N)c(C)c2/C1=C\c1ccc(-c2ccccc2C(=O)O)o1	11.8*	0.6	10.6	-5.7	nt
C[C@@H](NC(=O)[C@H]1[C@H](CO)[C@H]2Cn3c(cccc3=O)[C@@H]1N2Cc1ccccc1)c1ccccc1	nt	nt	nt	nt	-0.1
Cc1cc(C(=O)N/N=C/c2ccc[nH]2)no1	0.0	2.7	30.7*	-3.1	-1.2
CCOc1ccc2cc(C(=O)c3ccccc3)c(=O)oc2c1	0.3	-4.6	40.7*	2.1	-0.4
CCn1c(=NC(=O)c2cccc(N3C(=O)CCC3=O)c2)sc2c(C)ccc(OC)c21	-2.9	-3.2	38.3*	6.5	-2.3
CCOC(=O)Cc1csc(NC(=O)/C=C/c2ccc(Br)o2)n1	1.6	-1.3	75.3*	-2.6	-3.5
CN1C(=O)N(C)c2cccc3cccc1c23	-1.1	2.7	-2.0	0.5	0.7
C[C@H](CO)N1C[C@H](C)[C@@H](CN(C)C)Oc2c(NC(=O)Nc3ccc(C(F)(F)F)cc3)cccc2C1=O	nt	nt	nt	nt	3.9
CC(C)CC(=O)Nc1ccc(-c2cn3cccnc3n2)cc1	-0.7	0.9	23.5	+	nt
CSc1ccc(/C=N/Nc2nc(C)cc(=O)[nH]2)cc1	-2.8	-1.9	20.0	6.1	1.1
